Measurements from the supplement of paper PMC8975748.
Where a name gives a salt, the structure may show the parent alone.

system: Saccharomyces cerevisiae BY4741 SeMeCo community; experiment: z-score of subpopulation abundance vs DMSO median, subpopulation auxotrophic for HL; higher = larger share of this subpopulation than in DMSO controls; settings: 10 µM; 24 h; SM minimal medium; subpopulation (auxotrophy): HL
In short: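 A community of Saccharomyces cerevisiae BY4741 was built from four plasmids that each restored one auxotrophy and encoded a distinct fluorescent protein. Pre-grown overnight to OD600 1.0 and diluted to 0.3, it was dispensed at 70 µl into 384-well plates acoustically predosed with library drugs for a final 10 µM, and grown 24 h in minimal SM medium. Cells were then paraformaldehyde-fixed and imaged by automated confocal microscopy. Thresholds and autofluorescence correction came from single-auxotroph fluorescent strains, and each subpopulation's abundance was scored as a z-score relative to the vehicle-well median.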

SMILES | z-score of subpopulation abundance
Nc1ccc(S(=O)(=O)c2ccc(N)cc2)cc1 [Dapson] | 0.32
CN(C)CC(c1ccc(O)cc1)C1(O)CCCCC1 (configuration not stated) [Desvenlafaxine] | -0.75
CN(C)CCC=C1c2ccccc2C(C)(C)c2ccccc21 [Melitracen hydrochloride] | -1.23
Oc1cccc(O)c1 [Resorcinol] | -0.43
C[C@]1(COc2ccc(N3CCC(Oc4ccc(OC(F)(F)F)cc4)CC3)cc2)Cn2cc([N+](=O)[O-])nc2O1 [Delamanid] | 0.9
NC[C@H]1O[C@H](O[C@H]2[C@H](O)[C@@H](O[C@H]3O[C@H](CO)[C@@H](O)[C@H](N)[C@H]3O)[C@H](N)C[C@@H]2N)[C@H](O)[C@@H](O)[C@@H]1O [Kanamycin sulfate] | 1.08
Cn1nnnc1SCC1=C(C(=O)O)N2C(=O)[C@@H](NC(=O)[C@H](OC=O)c3ccccc3)[C@H]2SC1 [Cefamandole nafate] | 0.65
Cc1c(OCC(F)(F)F)ccnc1C[S@@+]([O-])c1nc2ccccc2[nH]1 [Dexlansoprazole] | 0.7
CCC(=O)O[C@@H]1CC(=O)O[C@H](C)C/C=C/C=C/[C@H](O)[C@H](C)C[C@H](CC=O)[C@H](O[C@@H]2O[C@H](C)[C@@H](O[C@H]3C[C@@](C)(O)[C@@H](OC(=O)CC)[C@H](C)O3)[C@H](N(C)C)[C@H]2O)[C@H]1OC [Midecamycin] | 1.52
CCOc1ccc2nc3cc(N)ccc3c(N)c2c1 [Ethacridine lactate monohydrate] | 3.54
CN1CCN(CC(=O)N2c3ccccc3C(=O)Nc3cccnc32)CC1 [Pirenzepine dihydrochloride] | -0.63
CC1(C)S[C@@H]2[C@H](NC(=O)Cc3ccccc3)C(=O)N2[C@H]1C(=O)O [Benzathine penicilline] | -0.03
